# Data as given in PubChem BioAssay (NCATS).
# Values without a mark were called inactive. Results filed as inconclusive are left out. Calls of active or inactive are those of the source. Unless noted, calls come from the whole dose curve; as a rule, active = well fitted curve in the direction sought with a large enough effect; inconclusive = small, poorly fitted or top-dose-only effect, or another doubt; inactive = no such curve, though single readings can be large; an effect the other way counts as inactive or inconclusive.
# Assays:
# [1] = AP1 Signaling Pathway (AID 357; active = well fitted curve in either direction with a large enough effect, not every such curve was filed as active;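 note: ME-180 reporter cells stimulated with EGF at its EC50 level; % is set by controls: 0 for no effect and ±100 for the full control effect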); conditions: ME-180 AP-1-bla reporter, EGF-induced, beta-lactamase ratio, 5 h; at 17.2 µM (top of the series) unless noted
# Outline: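 A ratiometric CCF4 readout (405 nm excitation; 460 and 530 nm emission) quantified AP-1-driven beta-lactamase in ME-180 cells after 5 h with compound and EC50 EGF; AC50 values were derived for activators and inhibitors.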
# [2] = biological target: Cytochrome P450 1A2 (Homo sapiens) (UniProt P05177); experiment: p450-cyp1a2 (AID 410; calls by dose curve; note: potency is the fitted concentration of half-maximal effect;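 for activity change, negative = inhibition: -100% = full effect of reference inhibitor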)
# Outline: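 20nM CYP1A2 with 100uM Luciferin-ME (at Km) in 100mM KPO4; compound preincubated 10 min, NADPH regeneration added, 60 min at room temperature. Luciferin quantified by luminescence after detection reagent; normalized to 57 uM furafylline.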
# [3] = Stat Signaling Pathway (AID 446; active = well fitted curve in either direction with a large enough effect, not every such curve was filed as active;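 note: ME-180 cervical cancer cells given 40 pM IL-6 alongside compound; SIE-controlled beta-lactamase reporter measured as 460/530 nm FRET emission ratio; % is set by controls: 0 for no effect and ±100 for the full control effect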); conditions: ME-180 SIE beta-lactamase reporter, IL-6 stimulated, 5 h; at 17.2 µM (top of the series) unless noted
# Outline: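 Screening format detects activators and inhibitors alike: ME-180 SIE-bla cells stimulated at 40 pM IL-6 for 5 hrs with compound, then dual-emission beta-lactamase read at 405 nm excitation.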
# [4] = biological target: Glucocorticoid receptor (Homo sapiens) (UniProt P04150); experiment: GR-GFP Redistribution (AID 450;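 active = compounds whose dose series gives a full or clear partial fitted curve of increased nuclear translocation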; note: potency is the fitted concentration of half-maximal effect)
# [5] = biological target: Glucocorticoid receptor (Homo sapiens) (UniProt P04150); experiment: GR-EFC Redistribution (AID 451; calls by dose curve; note: potency is the fitted concentration of half-maximal effect); conditions: CHO-K1 GR-EFC translocation, beta-gal luminescence, 2 h
# Outline: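 CHO-K1 cells expressing nuclear EA and GR-ED fragments of b-gal; compounds titrated up to 46 uM final, 2 h at 37 C. GR nuclear translocation read as complemented b-gal luminescence after 1 h RT detection.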
# [6] = biological target: 3',5'-cyclic-AMP phosphodiesterase 4B (Homo sapiens) (UniProt Q07343); experiment: qHTS Assay for Inhibitors of PDE-IV (AID 607; active = well fitted activation curve with a large enough effect in the main read-out, with a control signal flat, not every such curve was filed as active; note: % of control where 0% means no effect)
# Outline: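 The readout is membrane depolarisation from a cAMP-sensing CNG channel, detected with a potential dye at ex 535/em 590. Cells were HEK293-derived (endogenous PDE-IV) at 1000 cells/well, titrated up to 22.9 uM final.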
# [7] = biological target: Guanine nucleotide-binding protein G(i) subunit alpha-1 (Homo sapiens) (UniProt P63096); experiment: qHTS Assay for Inhibitors of RGS12 GoLoco Motif Activity (Green Fluorophore) (AID 879);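 note: 0% = labeled peptide with Gαi1 and full inhibition = labeled peptide alone without protein; negative values mean loss of peptide binding seen as reduced polarization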
# Outline: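 Fluorescence polarization assay: 50 nM Gαi1 with 10 nM FITC-labeled RGS12 GoLoco peptide in 10 mM Tris pH 7.5, 150 mM NaCl, 0.1 mM GDP, 0.05% NP40, 10 min at room temperature with compound.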
# [8] = biological target: Cytochrome P450 3A4 (Homo sapiens) (UniProt P08684); experiment: qHTS Assay for Activators of Cytochrome P450 3A4 (AID 885); note: nearly all actives have a fitted effect of over 65% in size
# Outline: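 Steps: enzyme/substrate mix dispensed; compound added, 10 min RT; NADPH regeneration solution added, 60 min RT; luciferin detection buffer stops reaction; 20 min later luminescence measured.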
# [9] = biological target: Muscarinic acetylcholine receptor M1 (Rattus norvegicus) (UniProt P08482); experiment: qHTS Assay for Antagonists of Acetylcholine Muscarinic M1 Receptor: Kinetic Measurement of Intracellular Calcium Response (AID 943); note: nearly all actives have a fitted effect of over 75% in size; note: potency is the fitted concentration of half-maximal effect
# Outline: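 CHO cells expressing rat M1 receptor, Fluo-4 loaded, preincubated 10 min with compound, then stimulated with EC80 carbachol (100 nM final). Kinetic calcium fluorescence over 4 min; response taken as peak over basal signal.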
# [10] = biological target: Muscarinic acetylcholine receptor M1 (Rattus norvegicus) (UniProt P08482); experiment: qHTS Assay for Antagonists of Acetylcholine Muscarinic M1 Receptor: Measurement of IP-One Response (AID 944); note: nearly all actives have a fitted effect of over 75% in size
# Outline: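 CHO cells stably expressing rat M1, pretreated 10 min with compound, then stimulated 30 min with carbachol at EC80 (200 nM) in LiCl-containing buffer pH 7.4; IP1 accumulation read by HTRF competition (665/620 nm).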
# [11] = biological target: Pyruvate kinase (Leishmania mexicana) (UniProt Q27686); experiment: qHTS Validation Assay for Inhibitors of Leishmania Mexicana Pyruvate Kinase (AID 945);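 note: 0% = DMSO only neutral control wells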
# Outline: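 LmPYK E451W 0.2 nM; 0.5 mM PEP, 0.1 mM ADP, 7 mM MgCl2, 50 mM KCl, imidazole pH 7.2, 0.01% Tween 20, 0.05% BSA; 1 h RT; PKLight luminescence; DMSO-normalized.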
# [12] = biological target: Pyruvate kinase PKM (Homo sapiens) (UniProt P14618); experiment: qHTS Assay for Activators of Human Muscle Pyruvate Kinase (AID 954; active = well fitted curve in the direction sought with a large enough effect, not every such curve was filed as active;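 note: 0% = uninhibited enzyme and -100% = no enzyme or full thiadiazolimine inhibition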)
# Outline: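 Reaction: 0.1 nM purified PKM2 with 0.5 mM phosphoenolpyruvate and 0.1 mM ADP, room temperature, 1 h. Readout: luciferase-based ATP luminescence after stop reagent. Activators judged against a 0.3 nM enzyme column.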
# [13] = biological target: Alpha-galactosidase A (Homo sapiens) (UniProt P06280); experiment: Counterscreen for Glucocerebrosidase Inhibitors: qHTS Assay for Human alpha-Galactosidase at pH 4.5 (AID 992); note: 0% is about no effect
# Outline: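 Concentration-response curves (0.7 nM to 77 uM final) were modeled with the Hill equation to give AC50. Reactions: 2 nM enzyme, 80 uM fluorogenic alpha-galactoside, pH 4.5 citric acid buffer, 20 min, room temperature.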
# [14] = biological target: alpha-glucosidase (Oryza sativa, rice) (UniProt Q653V4); experiment: Counterscreen for Glucocerebrosidase Inhibitors: qHTS Assay for Rice alpha-Glucosidase at pH 5.0 (AID 997);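 note: 0% = full activity with enzyme and -100% = basal without enzyme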
# Outline: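 Rice alpha-glucosidase (4 nM final) with 400 uM 4-methylumbelliferyl-alpha-D-glucopyranoside in citrate buffer pH 5.0, 20 min at room temperature, stopped at pH 10; fluorescence 365/440 nm, compounds 0.7 nM–77 uM, AC50 from Hill fits.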
# [15] = biological target: Mitogen-activated protein kinase 10 (Mus musculus) (UniProt Q61831); experiment: JNK3 AlphaScreen Assay (AID 530; active = well fitted curve in either direction with a large enough effect, not every such curve was filed as active;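 note: kinase came from lysate of stimulated human HepG2 cells; signal reports phosphorylation of biotinylated GST-cJun 1-79 at Ser73 with 10 µM ATP; % is set by controls: 0 for no effect and ±100 for the full control effect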)
# Outline: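 Pre-activated (IL-1β/TNFα) JNK3 in HepG2 lysates phosphorylates biotin-GST-cJun(1-79), 10 uM ATP; anti-phospho-cJun(Ser73) AlphaScreen read at room temperature, pH 7.6 Tris buffer. Compounds pre-incubated 15 min as titrations.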
# [16] = biological target: Cytochrome P450 2C9 (Homo sapiens) (UniProt P11712); experiment: qHTS Assay for Inhibitors and Substrates of Cytochrome P450 2C9 (AID 883); note: potency is the fitted concentration of half-maximal effect; nearly all actives have a fitted effect of over 60% in size
# Outline: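 Signal: luciferase luminescence reporting luciferin produced by CYP2C9. Conditions: 10nM enzyme, Luciferin-H 100uM at KM, 25mM KPO4, 37C, 60 min NADPH-driven reaction. Reference: 57uM sulphaphenazole as 100% inhibition.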
# [17] = biological target: Cytochrome P450 2C19 (Homo sapiens) (UniProt P33261); experiment: qHTS Assay for Inhibitors and Substrates of Cytochrome P450 2C19 (AID 899); note: potency is the fitted concentration of half-maximal effect; nearly all actives have a fitted effect of over 60% in size
# Outline: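 Signal comes from luciferase acting on luciferin released by CYP2C19-mediated hydroxylation of Luciferin-H EGE, 10uM (KM). Assay mix: 5nM enzyme, 50mM KPO4; 60 min at 37C with NADPH regeneration. Data normalized against 57uM ketoconazole.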
# [18] = NFAT Signaling Pathway (AID 444; active = well fitted curve in either direction with a large enough effect, not every such curve was filed as active;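 note: carbachol stimulus at about its EC50 of 1 µM final; % is set by controls: 0 for no effect and ±100 for the full control effect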); conditions: Jurkat NFAT-bla M1, carbachol, beta-lactamase ratio, 5 h; at 17.2 µM (top of the series) unless noted
# Outline: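 Jurkat cells with NFAT-driven β-lactamase reporter and co-expressed M1 receptor, stimulated with carbachol (final 1 uM, ~EC50), compound titration, 5 h at 37 °C. CCF4 loaded 1 h at RT; 460/530 nm ratio gave %activity and AC50.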
# [19] = biological target: Cytochrome P450 2D6 (Homo sapiens) (UniProt P10635); experiment: qHTS Assay for Inhibitors and Substrates of Cytochrome P450 2D6 (AID 891);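 note: luciferin methyl ether substrate demethylated by CYP2D6 with NADPH regeneration; % is set by controls: 0 for no effect and ±100 for the full control effect; nearly all actives have a fitted effect of over 60% in size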
# Outline: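 Human CYP2D6 (5 nM) with 30 uM Luciferin-ME EGE (at Km) in 100 mM KPO4, compound preincubated 10 min, then NADPH regeneration system for 60 min at room temperature. Luciferin read by luminescence; normalized to 1.43 uM quinidine.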
# [20] = qHTS Assay for Identification of Small Molecule Agonists for Thrombopoietin (TPO) Signaling Pathway (AID 917); note: % is set by controls: 0 for no effect and ±100 for the full control effect
# Outline: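 Murine Ba/F3 cells expressing human TPO receptor and GPIIb-promoter luciferase, IL-3-starved overnight, given compound plus TPO at 26 pM (EC50). After 24 h at 37 C, 5% CO2, luminescence read.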
# Sequence of Muscarinic acetylcholine receptor M1 (Rattus norvegicus) (P08482 whole entry, looked up): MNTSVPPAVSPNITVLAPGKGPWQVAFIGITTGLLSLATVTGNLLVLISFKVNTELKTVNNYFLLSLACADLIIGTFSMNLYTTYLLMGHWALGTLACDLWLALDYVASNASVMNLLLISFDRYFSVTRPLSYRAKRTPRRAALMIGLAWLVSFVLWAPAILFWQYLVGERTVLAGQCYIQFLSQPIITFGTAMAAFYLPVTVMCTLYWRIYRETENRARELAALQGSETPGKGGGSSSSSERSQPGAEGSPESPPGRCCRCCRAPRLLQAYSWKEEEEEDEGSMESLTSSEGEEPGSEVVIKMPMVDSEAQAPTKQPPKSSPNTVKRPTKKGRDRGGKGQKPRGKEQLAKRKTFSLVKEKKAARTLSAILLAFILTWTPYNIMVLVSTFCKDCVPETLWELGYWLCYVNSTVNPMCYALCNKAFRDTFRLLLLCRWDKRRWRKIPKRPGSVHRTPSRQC
# Sequence of Glucocorticoid receptor (Homo sapiens) (P04150 whole entry, looked up, the tested form may be a part): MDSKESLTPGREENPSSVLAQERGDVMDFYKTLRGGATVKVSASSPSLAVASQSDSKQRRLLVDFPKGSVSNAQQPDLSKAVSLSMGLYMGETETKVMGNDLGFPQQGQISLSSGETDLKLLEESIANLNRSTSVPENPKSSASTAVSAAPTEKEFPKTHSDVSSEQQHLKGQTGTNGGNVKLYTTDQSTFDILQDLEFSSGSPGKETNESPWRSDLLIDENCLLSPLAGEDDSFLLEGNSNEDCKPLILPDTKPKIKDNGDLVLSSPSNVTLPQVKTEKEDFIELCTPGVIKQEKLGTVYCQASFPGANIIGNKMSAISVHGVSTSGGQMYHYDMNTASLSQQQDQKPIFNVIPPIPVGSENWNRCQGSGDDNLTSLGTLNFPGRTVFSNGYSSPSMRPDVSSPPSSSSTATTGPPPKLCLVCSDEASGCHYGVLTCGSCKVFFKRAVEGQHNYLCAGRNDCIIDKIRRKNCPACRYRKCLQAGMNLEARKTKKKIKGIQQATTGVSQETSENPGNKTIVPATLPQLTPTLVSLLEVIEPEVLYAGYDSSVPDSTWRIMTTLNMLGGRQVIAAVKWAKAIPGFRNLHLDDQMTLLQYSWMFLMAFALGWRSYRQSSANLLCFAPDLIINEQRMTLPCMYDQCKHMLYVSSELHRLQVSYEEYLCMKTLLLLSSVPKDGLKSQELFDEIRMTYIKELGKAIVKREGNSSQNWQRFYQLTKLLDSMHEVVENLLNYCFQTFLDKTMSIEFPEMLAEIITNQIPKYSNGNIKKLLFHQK
# Sequence of 3',5'-cyclic-AMP phosphodiesterase 4B (Homo sapiens) (Q07343 whole entry, looked up): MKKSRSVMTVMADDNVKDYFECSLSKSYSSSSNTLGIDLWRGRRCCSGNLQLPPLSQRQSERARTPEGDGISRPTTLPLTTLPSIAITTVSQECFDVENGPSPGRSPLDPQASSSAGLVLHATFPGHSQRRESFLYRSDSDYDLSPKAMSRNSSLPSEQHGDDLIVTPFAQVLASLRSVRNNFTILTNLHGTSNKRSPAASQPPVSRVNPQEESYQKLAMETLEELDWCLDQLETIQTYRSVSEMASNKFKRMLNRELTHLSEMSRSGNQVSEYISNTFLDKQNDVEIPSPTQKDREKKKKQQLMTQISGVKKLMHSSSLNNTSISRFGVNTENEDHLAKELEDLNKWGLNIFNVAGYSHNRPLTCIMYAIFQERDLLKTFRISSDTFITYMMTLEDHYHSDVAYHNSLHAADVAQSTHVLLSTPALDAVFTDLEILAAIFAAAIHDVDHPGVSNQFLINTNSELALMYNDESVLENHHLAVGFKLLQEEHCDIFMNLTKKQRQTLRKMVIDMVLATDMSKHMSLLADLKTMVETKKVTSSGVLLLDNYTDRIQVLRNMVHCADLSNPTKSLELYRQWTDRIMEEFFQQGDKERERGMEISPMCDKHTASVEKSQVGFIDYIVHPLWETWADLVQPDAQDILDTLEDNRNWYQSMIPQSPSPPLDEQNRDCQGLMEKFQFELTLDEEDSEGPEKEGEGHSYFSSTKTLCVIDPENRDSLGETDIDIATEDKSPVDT
# Sequence of Cytochrome P450 1A2 (Homo sapiens) (P05177 whole entry, looked up): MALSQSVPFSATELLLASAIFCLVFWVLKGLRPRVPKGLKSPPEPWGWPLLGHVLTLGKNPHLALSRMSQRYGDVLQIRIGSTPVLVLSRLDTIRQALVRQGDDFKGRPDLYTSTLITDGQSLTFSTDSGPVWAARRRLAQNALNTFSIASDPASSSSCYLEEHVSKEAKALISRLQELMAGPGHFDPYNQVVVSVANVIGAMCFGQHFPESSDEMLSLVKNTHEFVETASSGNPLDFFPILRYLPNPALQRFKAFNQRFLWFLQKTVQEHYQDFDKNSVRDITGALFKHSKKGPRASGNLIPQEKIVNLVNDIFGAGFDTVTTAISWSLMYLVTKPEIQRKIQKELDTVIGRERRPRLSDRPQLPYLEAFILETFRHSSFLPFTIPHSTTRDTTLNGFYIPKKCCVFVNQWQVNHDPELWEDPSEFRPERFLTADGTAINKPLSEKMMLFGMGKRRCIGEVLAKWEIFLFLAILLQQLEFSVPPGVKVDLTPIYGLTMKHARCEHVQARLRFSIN
# Sequence of Cytochrome P450 3A4 (Homo sapiens) (P08684 whole entry, looked up): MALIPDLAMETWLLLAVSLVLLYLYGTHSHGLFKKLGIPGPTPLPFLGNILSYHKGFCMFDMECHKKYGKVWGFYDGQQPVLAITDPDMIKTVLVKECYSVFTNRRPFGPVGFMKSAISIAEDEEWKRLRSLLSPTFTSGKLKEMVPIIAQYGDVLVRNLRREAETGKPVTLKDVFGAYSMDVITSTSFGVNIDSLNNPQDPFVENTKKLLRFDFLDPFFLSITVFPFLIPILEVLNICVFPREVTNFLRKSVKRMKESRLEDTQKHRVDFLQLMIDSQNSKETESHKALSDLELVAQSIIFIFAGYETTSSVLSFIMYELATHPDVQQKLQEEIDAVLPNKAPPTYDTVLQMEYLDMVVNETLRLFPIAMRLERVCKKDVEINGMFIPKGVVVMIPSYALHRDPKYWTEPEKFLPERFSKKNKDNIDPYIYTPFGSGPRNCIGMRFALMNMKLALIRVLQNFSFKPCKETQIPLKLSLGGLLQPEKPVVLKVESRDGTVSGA
# Sequence of Pyruvate kinase (Leishmania mexicana) (Q27686 2-499 E452W): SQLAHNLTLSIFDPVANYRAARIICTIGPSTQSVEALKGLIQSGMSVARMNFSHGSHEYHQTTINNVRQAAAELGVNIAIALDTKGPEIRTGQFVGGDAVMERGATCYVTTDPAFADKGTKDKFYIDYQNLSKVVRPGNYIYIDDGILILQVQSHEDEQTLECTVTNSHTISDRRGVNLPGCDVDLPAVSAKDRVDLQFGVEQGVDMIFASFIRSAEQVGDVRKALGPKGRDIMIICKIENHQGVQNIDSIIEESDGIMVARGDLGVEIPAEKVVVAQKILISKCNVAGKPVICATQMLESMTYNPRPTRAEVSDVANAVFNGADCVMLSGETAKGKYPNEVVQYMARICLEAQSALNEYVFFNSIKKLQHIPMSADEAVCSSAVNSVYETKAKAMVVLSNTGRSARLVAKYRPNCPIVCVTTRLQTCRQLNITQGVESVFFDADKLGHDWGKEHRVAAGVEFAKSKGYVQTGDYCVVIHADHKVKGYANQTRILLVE
# Sequence of Alpha-galactosidase A (Homo sapiens) (P06280 whole entry, looked up): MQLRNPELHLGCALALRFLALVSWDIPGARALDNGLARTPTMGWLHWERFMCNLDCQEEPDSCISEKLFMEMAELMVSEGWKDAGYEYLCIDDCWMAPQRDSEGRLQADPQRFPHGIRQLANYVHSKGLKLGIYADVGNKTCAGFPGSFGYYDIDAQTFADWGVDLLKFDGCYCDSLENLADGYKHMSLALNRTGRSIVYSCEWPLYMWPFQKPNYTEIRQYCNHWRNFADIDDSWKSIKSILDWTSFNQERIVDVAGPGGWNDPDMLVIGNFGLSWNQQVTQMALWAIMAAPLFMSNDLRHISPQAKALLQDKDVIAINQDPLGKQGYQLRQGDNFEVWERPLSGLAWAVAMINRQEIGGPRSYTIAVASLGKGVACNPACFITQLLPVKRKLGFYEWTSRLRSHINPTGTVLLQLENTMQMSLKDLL
# Sequence of Pyruvate kinase PKM (Homo sapiens) (P14618 whole entry, looked up): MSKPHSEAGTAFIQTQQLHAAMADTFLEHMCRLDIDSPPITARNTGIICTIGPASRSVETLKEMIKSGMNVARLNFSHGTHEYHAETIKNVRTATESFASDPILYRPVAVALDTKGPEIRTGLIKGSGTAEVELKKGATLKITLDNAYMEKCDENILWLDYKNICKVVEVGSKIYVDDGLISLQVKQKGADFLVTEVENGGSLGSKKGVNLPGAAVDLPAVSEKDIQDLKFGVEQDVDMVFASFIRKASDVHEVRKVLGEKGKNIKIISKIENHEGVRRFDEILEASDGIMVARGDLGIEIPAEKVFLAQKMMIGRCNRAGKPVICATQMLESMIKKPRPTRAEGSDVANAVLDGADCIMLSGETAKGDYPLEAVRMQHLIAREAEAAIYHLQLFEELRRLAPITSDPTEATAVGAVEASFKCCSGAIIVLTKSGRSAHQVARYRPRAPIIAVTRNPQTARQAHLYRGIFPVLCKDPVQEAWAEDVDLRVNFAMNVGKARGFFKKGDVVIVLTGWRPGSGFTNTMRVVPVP
# Sequence of Cytochrome P450 2D6 (Homo sapiens) (P10635 whole entry, looked up): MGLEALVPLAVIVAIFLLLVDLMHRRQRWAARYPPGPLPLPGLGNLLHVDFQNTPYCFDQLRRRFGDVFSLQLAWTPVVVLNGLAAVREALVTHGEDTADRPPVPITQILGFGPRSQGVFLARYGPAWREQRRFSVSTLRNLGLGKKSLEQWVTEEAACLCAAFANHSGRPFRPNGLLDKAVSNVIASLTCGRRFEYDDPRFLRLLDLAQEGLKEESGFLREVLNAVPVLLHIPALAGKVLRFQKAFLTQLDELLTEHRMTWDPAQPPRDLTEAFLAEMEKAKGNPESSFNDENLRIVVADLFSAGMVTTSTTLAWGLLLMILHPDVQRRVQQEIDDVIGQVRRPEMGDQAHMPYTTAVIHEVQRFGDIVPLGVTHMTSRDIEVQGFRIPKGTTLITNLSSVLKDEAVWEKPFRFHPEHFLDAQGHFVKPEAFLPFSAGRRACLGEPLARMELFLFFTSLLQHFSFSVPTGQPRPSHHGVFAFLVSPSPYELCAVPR
compound,measurement,setting,value
COc1cccc2c1[C@@H]1CN(CCCCn3c(=O)[nH]c4c(sc5ncc(-c6ccccc6)nc54)c3=O)C[C@H]1CO2,"activity change, negative = inhibition",[1],4.55% [at 38 µM]
same,Potency,[2],31.6 µM (active)
same,"activity, negative = inhibition",[3],22.8% [at 38 µM]
same,Potency,[4],> 46 µM
same,Potency,[5],> 46 µM
same,Potency,[6],inactive
same,outcome,[7],inactive
same,Potency,[8],inactive
same,Potency,[9],11.2 µM (active)
same,Potency,[10],inactive
same,Potency,[11],inactive
same,outcome,[12],inactive
same,outcome,[13],inactive
same,outcome,[14],inactive
Cc1cc(Cc2cc(Cc3cc(C)cc(C(C)(C)C)c3O)c(C)cc2C)c(O)c(C(C)(C)C)c1,"activity change, negative = inhibition",[1],-2.73% [at 7.69 µM]
same,"activity change, negative = inhibition",[2],-17.2% [at 2.29 µM]
same,"activity, negative = inhibition",[3],-3.85% [at 7.69 µM]
same,Potency,[4],> 46 µM
same,Potency,[5],> 9.22 µM
same,"activity change, negative = inhibition",[15],-4.33% [at 11.4 µM]
same,Potency,[6],inactive
same,Potency,[16],3.16 µM (active)
N=C1[C@@H](O)[C@]2(I)c3ccccc3N3C(=N)[C@H](O)[C@@H]4c5ccccc5N1[C@@H]4[C@@H]32,"activity change, negative = inhibition",[1],9.35% [at 7.69 µM]
same,Potency,[2],2.51 µM (active)
same,Potency,[4],> 46 µM
same,Potency,[5],> 9.22 µM
same,"activity change, negative = inhibition",[15],-25.9% [at 11.4 µM]
same,Potency,[6],inactive
same,Potency,[17],3.16 µM (active)
CCOC(=O)CC1=C(C(=O)OCC)C(c2ccc(OC)c(OC)c2)C(C#N)=C(N)O1 (stereo unspecified),"activity change, negative = inhibition",[1],1.15%
same,"activity change, negative = inhibition",[18],-21.5%
same,"activity, negative = inhibition",[3],5.77%
COC(=O)C1=C(C)N=C2SC(C)C(=O)N2C1c1cccs1 (stereo unspecified),"activity change, negative = inhibition",[1],-11.1%
same,"activity change, negative = inhibition",[18],-9.72%
same,"activity, negative = inhibition",[3],-9.23%
COc1cccc2c1C(=O)c1c(O)c3c(c(O)c1C2=O)C[C@](O)(C(C)=O)C[C@H]3O[C@@H]1C[C@H](N)[C@H](O)[C@H](C)O1,"activity change, negative = inhibition",[1],-116% (active)
same,Potency,[2],inactive
same,Potency,[4],> 20.6 µM
same,Potency,[5],> 20.6 µM
same,Potency,[6],inactive
same,Potency,[8],inactive
same,Potency,[19],inactive
O=C1[C@@H]2C=CC=CC2=NC(=S)N1CCN1CCC(=C(c2ccc(F)cc2)c2ccc(F)cc2)CC1,"activity change, negative = inhibition",[1],26.4% [at 38 µM]
same,Potency,[2],inactive
same,"activity, negative = inhibition",[3],6.96% [at 38 µM]
same,Potency,[4],> 46 µM
same,Potency,[5],> 46 µM
same,Potency,[15],inactive
same,Potency,[8],inactive
same,Potency,[20],inactive
same,Potency,[9],inactive
same,Potency,[10],inactive
same,Potency,[11],inactive
same,outcome,[12],inactive
same,outcome,[13],inactive
same,outcome,[14],inactive
